Only some compounds are listed: those with a hit (about 13% of all), similar ones and a draw of the others.
USP8 block: inhibitors of human USP8 deubiquitinase. P40818. purified USP8, Ub-rhodamine cleavage fluorescence, 30 min. inhibition, % at 20 µM. 47,000 tested, 4.2% active. AID 1645853
USP7 block: human USP7 deubiquitinase inhibition. 47,000 tested, 0.3% active. inhibition, % at 20 µM. purified USP7, Ub-rhodamine cleavage fluorescence
USP10 block: inhibitors of human USP10 deubiquitinase; Q14694; inhibition, % at 20 µM; 47,000 tested, 1.1% active; purified USP10, Ub-rhodamine fluorescence, 60 min; AID 1645856
USP17 inh: human USP17-like deubiquitinase inhibition | inhibition, % at 50 µM | purified USP17, Ub-rhodamine cleavage fluorescence, 3 h | 47,000 tested, 6.5% active | A8MUK1 | AID 1645855
USP30 inh: human USP30 deubiquitinase inhibition; Q70CQ3; purified USP30, Ub-rhodamine cleavage fluorescence; inhibition, % at 25 µM; 47,000 tested, 5.3% active
USP28 inh: human USP28 deubiquitinase inhibition. Q96RU2. purified USP28, Ub-rhodamine cleavage fluorescence, 30 min. inhibition, % at 25 µM. 47,000 tested, 3% active
An asterisk follows results filed as active; . = no result given. No stated cut-off is given here; in the data, active means inhibition above about 30%; inactive means the rest.

SMILES	USP8 block	USP7 block	USP10 block	USP17 inh	USP30 inh	USP28 inh
COc1ccc(CC(=O)N2C[C@H]3C[C@H]4[C@](C2)(CN(C)S4(=O)=O)O3)cc1	20	5	0	11	24	7
Cc1sc2ncnc(NS(=O)(=O)c3ccc(Cl)cc3)c2c1C	11	-54	-5	7	-32	-2
COc1ccc(-c2oc3ncnc(NCc4ccco4)c3c2-c2ccc(OC)cc2)cc1	23	-5	4	30*	14	10
CC(C)CC1NC(=O)C2(CCN(C(=O)NCc3ccccc3)CC2)NC1=O (centres undefined)	1	1	2	-5	0	1
COc1ccccc1CN1CCC([C@@H]2C[C@H](C(F)(F)F)n3ncnc3N2)CC1	15	6	1	11	31*	8
Cc1cc(NCCC(=O)Nc2ccc(F)cc2)n2nc(-c3cccnc3)nc2n1	5	2	-10	-3	-1	8
CC[C@@H]1CCC[C@H](C)CC[C@@H](O[C@@H]2O[C@@H](C)[C@@H](O)[C@@H](N)[C@H]2O)[C@H](CC)CCCNC1=O	4	21	14	83*	95*	83*
CCOc1ccc(N2Cc3ccc(OC)c(OC)c3C2=O)cc1	0	2	0	38*	22	2
CC(=O)c1ccc(NC(=O)C2CCN(c3cncnc3N3CCCC3)CC2)cc1	-3	-12	1	-14	-12	89*
COc1cc2c(=O)n(CCC(=O)NC3CCCC3)c(=O)n(CC(=O)Nc3ccc(C)c(F)c3)c2cc1OC	2	-7	11	-4	34*	2
Cc1nc(C2CN(C(=O)CCc3nc(C4CC4)no3)CCO2)n[nH]1 (centres undefined)	22	4	2	17	20	12
COc1ccc(CCNC(=O)c2ccc3c(=O)n(-c4ccccc4OC)cnc3c2)cc1	-10	0	3	-27	-16	26
CCc1nc(-c2ccc(C(=O)Nc3cccnc3)cc2)no1	-6	-1	-2	-4	-7	49*
COc1ccc(CNS(=O)(=O)c2cc(-c3[nH]ncc3C(=O)N3CCCC3)oc2C)cc1	4	-44	2	-1	-56	0
O=C(CSc1ncnc2c1cnn2-c1ccccc1)Nc1ccccc1-c1ccccc1	6	9	3	13	31*	11
COc1cccc(NC(=O)c2nc3c(s2)CCNCC3)c1	-14	6	-5	8	18	18
Cc1ccc(NC(=O)Cn2cc(S(=O)(=O)N3CCOCC3)ccc2=O)cc1	1	1	1	3	13	-4
FC(F)(F)c1cnc(N2CCC(c3ncn[nH]3)CC2)c(Cl)c1	3	3	-1	0	19	43*
Cc1c(CCC(=O)N2CC[C@@]3(O)CCCC[C@H]3C2)c(=O)oc2cc(OCc3ccc(F)cc3F)ccc12	22	-2	2	.	35*	15
COc1cccc(C2c3[nH]c4ccccc4c3C[C@H]3C(=O)N(CCCc4ccccc4)CC(=O)N23)c1 (some centres undefined)	-13	-3	-3	-17	-102	-26
CCN(CC)c1cc(C)c2cc(NC(=O)CCc3ccc(OC)cc3)ccc2n1	54*	8	2	13	5	46*
COCCN(C)C(=O)c1c2c(NCC3CC3)ncnc2n2ccccc12	31*	-38	-12	-60	-432	-98
O=C(c1cccn1Cc1noc(-c2ccccc2)n1)N1CCCC1	0	-4	0	0	-7	8
O=C(NC1CCCC1)C(c1ccncc1)N(C(=O)c1ccco1)c1ccc2c(c1)OCCO2 (centres undefined)	48*	-3	-6	25	5	6
COc1ccc2cc3c(nc2c1)OC(=O)N(Cc1ccccc1F)C3	37*	10	3	2	12	-2
SMILES	USP8 block	USP7 block	USP10 block	USP17 inh	USP30 inh	USP28 inh
Cc1ccc2nc(NC(=O)C3CCCN3S(=O)(=O)c3ccc4c(c3)OCCO4)sc2c1 (centres undefined)	17	7	2	7	0	53*
N#Cc1ccc(NC(=O)Nc2cccn(Cc3c(F)cccc3Cl)c2=O)cc1	89*	-26	-4	78*	-27	41*
CC(=O)Oc1cn(C(C)c2ccccc2)c2nc(C)n3c4ccccc4nc3c12 (centres undefined)	-24	-17	-11	-45	-169	-43
CC1[C@@H]2[C@@H](C(=O)N3CCOCC3)C[C@H](CN1S(=O)(=O)c1ccc(Cl)cc1)N2C (some centres undefined)	10	4	0	4	8	2
CC(=O)NCCNS(=O)(=O)c1cccs1	-1	2	-2	-6	7	5
COc1cc(N2CC[C@H]3O[C@H](C(=O)NC4CCCC4)CC[C@H]32)ncn1	-108	-4	0	-10	-13	-5
COc1ccc(NC(=O)CSc2cc(N3CCCCC3)ncn2)cc1OC	0	0	-2	1	12	13
O=C1NCCN1C1CCCN(Cc2cnn(-c3ccccc3)n2)C1 (centres undefined)	13	1	-1	0	5	8
CC1CCN(C(=O)Cn2c(-c3nc(-c4ccccc4)no3)cccc2=O)CC1	-14	-19	-1	4	4	6
Cc1cccc(NC(=O)[C@@H]2CCCN2C2=NS(=O)(=O)c3ccccc32)c1C	46*	3	7	35*	32*	0
CCN1CCN(c2nc3ncn(CC(=O)Nc4ccccc4C)c(=O)c3s2)CC1	-8	-1	-1	-6	-11	-6
COc1ccc(NC(=O)c2ccnc(Nc3cccc(OC)c3)c2)cc1	5	6	-4	32*	7	11
COc1ccc(NC(=O)C2CCN(c3cncnc3N(C)C)CC2)cc1OC	-11	-5	-2	2	-8	72*
Cc1cccc(C(=O)NC(NC(=O)c2cccc(C)c2)c2ccccc2F)c1	57*	14	11	.	43*	16
O=C(COC(=O)C1(c2ccc(Cl)cc2)CCCC1)Nc1ccc2c(c1)OCO2	36*	15	16	8	48*	19
O=C(CCc1ccccc1)NC(c1ccccc1)c1ccccc1	-6	3	4	16	27	-1
Cc1nn(-c2ccc(F)cc2)c(C)c1S(=O)(=O)N1CCC(C)CC1	-4	5	5	5	15	12
O=C(CSc1n[nH]c2nc3ccccc3n12)Nc1ccc2[nH]c(=O)[nH]c2c1	70*	-47	10	-3	-22	-4
CCn1cc(S(=O)(=O)N2CCCCCC2c2nn(C)cc2Cl)c(C)n1 (centres undefined)	18	3	3	1	11	-18
O=C(Oc1coc(CSc2ncccn2)cc1=O)c1ccccc1Cl	-2	-18	2	-16	-45	-2
O=C(Nc1ccc(N2CCCCC2)cc1)C1CCN(S(=O)(=O)c2ccc3c(c2)OCCCO3)CC1	3	2	4	5	-44	-16

Bioassay records from PubChem BioAssay.
